Measured values from PubChem BioAssay (NCI).
The panel holds about 79,000 compounds, 15% with a hit somewhere; the sample as a whole holds those more often. Calls of active or inactive are those of the source. No stated cut-off is given here; in the data, active means growth inhibition above about 70%; inactive means the rest.

Legend:
[1] = NCI Yeast Anticancer Drug Screen. Data for the rad52 strain (AID 147);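 further: 0% = growth of vehicle-treated control cultures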; settings: S. cerevisiae rad52 mutant growth inhibition, active compounds read high
How it was run: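 DNA repair-defective yeast; compound exposure; growth scored against vehicle controls.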

[2] = NCI Yeast Anticancer Drug Screen. Data for the wt1 strain (AID 149);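 further: 0% = growth of vehicle-treated wt1 cultures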; settings: S. cerevisiae wt1 strain (SPY 50644) growth inhibition, active compounds read high
How it was run: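 Vehicle-normalised growth inhibition; strain wt1; compound exposure.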

[3] = NCI Yeast Anticancer Drug Screen. Data for the mgt1 strain (AID 153); settings: S. cerevisiae mgt1 mutant growth inhibition, active compounds read high
How it was run: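 Growth inhibition relative to vehicle controls was scored for the mgt1 yeast strain after compound exposure.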

[4] = NCI Yeast Anticancer Drug Screen. Data for the rad50 strain (AID 155);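 further: 0% = growth of vehicle-only cultures of the same strain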; settings: S. cerevisiae rad50 strain growth inhibition, active compounds read high
How it was run: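 A DNA repair-deficient yeast mutant serves as the test organism; compound-induced growth inhibition is calculated against vehicle-treated cells.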

[5] = NCI Yeast Anticancer Drug Screen. Data for the mec2-1 strain (AID 157); settings: S. cerevisiae mec2-1 strain, active compounds read high
How it was run: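 Growth inhibition is read against vehicle-treated controls after compound exposure of the mec2-1 yeast strain, which is defective in DNA damage repair or cell cycle control.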

[6] = NCI Yeast Anticancer Drug Screen. Data for the rad14 strain (AID 159);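 further: 0% = growth of vehicle-treated control cultures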; settings: S. cerevisiae rad14 strain growth inhibition, active compounds read high
How it was run: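 Vehicle-treated cultures served as the baseline for growth inhibition of a DNA repair-mutant yeast strain exposed to each compound.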

[7] = NCI Yeast Anticancer Drug Screen. Data for the sgs1 mgt1 strain (AID 161);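 further: 0% = growth of cultures given vehicle only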; settings: S. cerevisiae sgs1 mgt1 strain, active compounds read high
How it was run: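 Compounds are added to genetically altered yeast, and growth is compared with cultures given vehicle alone to give percent inhibition.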

[8] = NCI Yeast Anticancer Drug Screen. Data for the CLN2oe strain (AID 163);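 further: 0% = growth of vehicle-only control cultures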; settings: S. cerevisiae CLN2oe strain, active compounds read high
How it was run: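 Compound-treated yeast; growth vs vehicle ctrl = % inhibition. Genetically altered strain (cell-cycle control).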

[9] = NCI Yeast Anticancer Drug Screen. Data for the cln2 rad14 strain (AID 165);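 further: 0% = growth equal to vehicle treated cultures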; settings: S. cerevisiae cln2 rad14 strain, active compounds read high
How it was run: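 Growth inhibition, relative to vehicle-treated controls, is the read-out. The test organism is a yeast strain with defined genetic alterations, cln2 rad14.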

[10] = NCI Yeast Anticancer Drug Screen. Data for the bub3 strain (AID 167); settings: S. cerevisiae bub3 mutant strain, active compounds read high
How it was run: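 Inhibition values come from growth of compound-treated mutant yeast normalised to vehicle-treated controls.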

[11] = NCI Yeast Anticancer Drug Screen. Data for the wt2 strain (AID 169);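 further: 0% = growth of vehicle-treated yeast cultures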; settings: S. cerevisiae wt2 strain growth inhibition, active compounds read high
How it was run: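 Compound exposure of yeast; growth compared with vehicle controls; inhibition reported.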

[12] = NCI Yeast Anticancer Drug Screen. Data for the mlh1 strain (AID 171);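 further: 0% = growth of vehicle-treated control cultures of the same strain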; settings: S. cerevisiae mlh1 strain growth inhibition, active compounds read high
How it was run: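 Compounds are applied to a genetically altered yeast strain, and its growth is compared with that of vehicle-treated cultures to give percent inhibition.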

[13] = NCI Yeast Anticancer Drug Screen. Data for the sgs1 strain (AID 173);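 further: 0% = growth of vehicle-only control cultures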; settings: S. cerevisiae sgs1 mutant, active compounds read high
How it was run: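 Compounds applied to genetically altered yeast; growth compared with vehicle-treated cultures to give % inhibition.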

[14] = NCI Yeast Anticancer Drug Screen. Data for the mlh1 rad18 strain (AID 175); settings: S. cerevisiae mlh1 rad18 strain growth inhibition, active compounds read high
How it was run: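 Cells of a genetically altered yeast strain, deficient in DNA damage repair, were treated with compound. Their growth was then compared with that of vehicle-treated cultures to give inhibition.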

[15] = NCI Yeast Anticancer Drug Screen. Data for the rad18 strain (AID 177); settings: S. cerevisiae rad18 mutant growth inhibition, active compounds read high
How it was run: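 Compounds are applied to a repair-deficient yeast strain, and growth is compared with that of vehicle-treated cultures to give percent inhibition.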

[16] = NCI Yeast Anticancer Drug Screen. Data for the rad50EPP+ strain (AID 151);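 further: 0% = growth of vehicle-treated control cultures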; settings: S. cerevisiae rad50 mutant strain, active compounds read high
How it was run: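 rad50EPP+ yeast treated with test compounds. Readout: growth vs vehicle control.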

[17] = at 5.0 µM (retest, dose inferred, filed as 0.5)
[18] = at 50.0 µM (retest, dose inferred, filed as 5.0)

Measured: growth inhibition

CCOC(=O)C1N=[N+](c2ccccc2)C(=O)/C1=C\n1c(=S)[nH]c2ccc([N+](=O)[O-])cc21 (stereo unspecified)
active: [4]; [18] 94% | [5]; [18] 96% | [9]; [18] 95% | [10]; [17] 97% | [10]; [18] 99% | [14]; [18] 94%
inactive: [1]; at 1.2 µM 0% | [1]; at 3.7 µM 1% | [1]; at 11.0 µM 2% | [1]; at 33.0 µM 0% | [1]; at 100.0 µM 9% | [2]; at 1.2 µM 1% | [2]; at 3.7 µM 3% | [2]; at 11.0 µM 2% | [2]; at 33.0 µM 3% | [2]; at 100.0 µM 6% | [3]; at 1.2 µM -1% | [3]; at 3.7 µM -1% | [3]; at 11.0 µM 0% | [3]; at 33.0 µM -11% | [3]; at 100.0 µM 5% | [4]; at 1.2 µM -6% | [4]; at 3.7 µM -14% | [4]; [17] 21% | [4]; at 11.0 µM -18% | [4]; at 33.0 µM 3% | [4]; at 50.0 µM 5.15% | [4]; at 100.0 µM 7% | [5]; at 1.2 µM 1% | [5]; at 3.7 µM 1% | [5]; [17] 13% | [5]; at 11.0 µM 2% | [5]; at 33.0 µM 7% | [5]; at 50.0 µM 17.2% | [5]; at 100.0 µM 9% | [6]; at 1.2 µM 0% | [6]; at 3.7 µM -2% | [6]; at 11.0 µM 1% | [6]; at 33.0 µM 2% | [6]; at 100.0 µM 8% | [7]; [17] -4% | [7]; [18] 63% | [7]; at 50.0 µM 19.9% | [8]; at 1.2 µM 1% | [8]; at 3.7 µM -1% | [8]; at 11.0 µM -1% | [8]; at 33.0 µM 4% | [8]; at 100.0 µM 3% | [9]; [17] 53% | [9]; at 50.0 µM 47.9% | [10]; at 1.2 µM -7% | [10]; at 3.7 µM 1% | [10]; at 11.0 µM 1% | [10]; at 33.0 µM 3% | [10]; at 50.0 µM 20.8% | [10]; at 100.0 µM 3% | [11]; at 1.2 µM 0% | [11]; at 3.7 µM 0% | [11]; at 11.0 µM -1% | [11]; at 33.0 µM 1% | [11]; at 100.0 µM 3% | [12]; at 1.2 µM 0% | [12]; at 3.7 µM 1% | [12]; at 11.0 µM 2% | [12]; at 33.0 µM 4% | [12]; at 100.0 µM 8% | [13]; at 1.2 µM 0% | [13]; at 3.7 µM 1% | [13]; at 11.0 µM -9% | [13]; at 33.0 µM 8% | [13]; at 100.0 µM 16% | [14]; [17] 24% | [14]; at 50.0 µM 5.05% | [15]; at 1.2 µM -2% | [15]; at 3.7 µM 1% | [15]; at 11.0 µM 3% | [15]; at 33.0 µM 7% | [15]; at 100.0 µM 15%

Cn1c(=O)c2c(nc(N)n2C2OC(CO)C(O)C2O)n(C)c1=O (stereo unspecified)
inactive: [1]; at 1.2 µM -2% | [1]; at 3.7 µM -1% | [1]; at 11.0 µM -4% | [1]; at 33.0 µM -4% | [1]; at 100.0 µM 0% | [2]; at 1.2 µM -1% | [2]; at 3.7 µM -1% | [2]; at 11.0 µM -2% | [2]; at 33.0 µM -2% | [2]; at 100.0 µM 1% | [16]; at 1.2 µM -1% | [16]; at 3.7 µM 1% | [16]; at 11.0 µM 1% | [16]; at 33.0 µM -1% | [16]; at 100.0 µM 2% | [4]; at 1.2 µM -2% | [4]; at 3.7 µM 0% | [4]; [17] 17% | [4]; at 11.0 µM -11% | [4]; at 33.0 µM -1% | [4]; [18] 22% | [4]; at 100.0 µM 1% | [5]; at 1.2 µM 0% | [5]; at 3.7 µM 1% | [5]; [17] -2% | [5]; at 11.0 µM 1% | [5]; at 33.0 µM -3% | [5]; [18] -19% | [5]; at 100.0 µM -2% | [7]; [17] -17% | [7]; [18] 20% | [8]; at 1.2 µM 1% | [8]; at 3.7 µM -3% | [8]; at 11.0 µM 3% | [8]; at 33.0 µM 3% | [8]; at 100.0 µM 10% | [9]; [17] -9% | [9]; [18] 50% | [10]; at 1.2 µM 0% | [10]; at 3.7 µM 3% | [10]; [17] -19% | [10]; at 11.0 µM 12% | [10]; at 33.0 µM 15% | [10]; [18] 18% | [10]; at 100.0 µM 15% | [11]; at 1.2 µM -4% | [11]; at 3.7 µM -4% | [11]; at 11.0 µM -4% | [11]; at 33.0 µM -2% | [11]; at 100.0 µM 0% | [12]; at 1.2 µM -1% | [12]; at 3.7 µM -7% | [12]; at 11.0 µM -1% | [12]; at 33.0 µM 3% | [12]; at 100.0 µM -1% | [13]; at 1.2 µM -1% | [13]; at 3.7 µM -1% | [13]; at 11.0 µM -1% | [13]; at 33.0 µM -2% | [13]; at 100.0 µM 1% | [14]; [17] 2% | [14]; [18] 37% | [15]; at 1.2 µM -1% | [15]; at 3.7 µM 2% | [15]; at 11.0 µM -1% | [15]; at 33.0 µM -2% | [15]; at 100.0 µM -2%
active: [4]; at 50.0 µM 87.4% | [5]; at 50.0 µM 92% | [7]; at 50.0 µM 85.3% | [9]; at 50.0 µM 88.6% | [10]; at 50.0 µM 89% | [14]; at 50.0 µM 83.8%

COc1ccc(N=CN(C)C)c(C)c1
inactive: [1]; at 1.2 µM -24% | [1]; at 3.7 µM -26% | [1]; at 11.0 µM 0% | [2]; at 1.2 µM -29% | [2]; at 3.7 µM -29% | [2]; at 11.0 µM -32% | [2]; at 33.0 µM 61% | [16]; at 1.2 µM -9% | [16]; at 3.7 µM -62% | [16]; at 11.0 µM -62% | [16]; at 33.0 µM -34% | [4]; at 1.2 µM -1% | [4]; at 3.7 µM 1% | [4]; [17] 50% | [4]; at 11.0 µM -19% | [5]; at 1.2 µM -44% | [5]; at 3.7 µM -70% | [5]; [17] 46% | [5]; at 11.0 µM -43%
active: [1]; at 33.0 µM 83% | [1]; at 100.0 µM 94% | [2]; at 100.0 µM 95% | [16]; at 100.0 µM 71% | [4]; at 33.0 µM 86% | [4]; [18] 78% | [4]; at 50.0 µM 91.5% | [4]; at 100.0 µM 95% | [5]; at 33.0 µM 85% | [5]; [18] 76% | [5]; at 50.0 µM 94%
